Experimental data from PubChem BioAssay (NCATS).
Records with an inconclusive call do not appear. Activity calls are given as the source filed them. Unless noted, calls follow the shape of the full dose curve.

Legend:
[1] = molecular target: Bile acid receptor (Homo sapiens) (UniProt Q96RI1); assay: qHTS assay for small molecule antagonists of farnesoid X receptor signaling (AID 588526); also: % is scaled to controls: 0 for no effect and ±100 for the full control effect
Summary of the method: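 Antagonist mode: titrated compounds tested against chenodeoxycholic acid stimulation (normalized to 50 uM CDCA and DMSO) in GeneBLAzer HEK293T cells for 16 h. Beta-lactamase read by CCF4 fluorescence; IC50 from Hill fits.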

[2] = molecular target: Bile acid receptor (Homo sapiens) (UniProt Q96RI1); assay: qHTS assay for small molecule agonists of farnesoid X receptor signaling (AID 588527); conditions: HEK293T FXR-UAS-bla, beta-lactamase ratio, 16 h; activation: stronger effect = higher value;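 also: series mostly up to about 77 µM; 0% = vehicle basal and 100% = reference agonist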
Summary of the method: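 FXR-UAS-bla HEK293T cells (10% dialyzed FBS) preincubated 5-7 h at 37 C, then compounds at up to 92 uM for 16 h at 37 C. CCF4 beta-lactamase read-out after 2 h RT. Normalized to chenodeoxycholic acid (100 uM) and DMSO; Hill fit gave EC50 and efficacy.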

[3] = molecular target: Glucocorticoid receptor (Homo sapiens) (UniProt P04150); assay: qHTS assay for small molecule agonists of glucocorticoid receptor signaling (AID 588532; active = well fitted curve in the direction sought with a large enough effect in the signal ratio, with a control signal flat; the % refers to the signal ratio;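 also: 100% = dexamethasone at 0.1 µM and 0% = DMSO only wells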); conditions: HeLa MMTV-bla, beta-lactamase ratio, agonist, 18 h; activation: stronger effect = higher value, percent of dexamethasone control, DMSO zero
Glucocorticoid receptor (Homo sapiens), sequence (P04150 whole entry, looked up): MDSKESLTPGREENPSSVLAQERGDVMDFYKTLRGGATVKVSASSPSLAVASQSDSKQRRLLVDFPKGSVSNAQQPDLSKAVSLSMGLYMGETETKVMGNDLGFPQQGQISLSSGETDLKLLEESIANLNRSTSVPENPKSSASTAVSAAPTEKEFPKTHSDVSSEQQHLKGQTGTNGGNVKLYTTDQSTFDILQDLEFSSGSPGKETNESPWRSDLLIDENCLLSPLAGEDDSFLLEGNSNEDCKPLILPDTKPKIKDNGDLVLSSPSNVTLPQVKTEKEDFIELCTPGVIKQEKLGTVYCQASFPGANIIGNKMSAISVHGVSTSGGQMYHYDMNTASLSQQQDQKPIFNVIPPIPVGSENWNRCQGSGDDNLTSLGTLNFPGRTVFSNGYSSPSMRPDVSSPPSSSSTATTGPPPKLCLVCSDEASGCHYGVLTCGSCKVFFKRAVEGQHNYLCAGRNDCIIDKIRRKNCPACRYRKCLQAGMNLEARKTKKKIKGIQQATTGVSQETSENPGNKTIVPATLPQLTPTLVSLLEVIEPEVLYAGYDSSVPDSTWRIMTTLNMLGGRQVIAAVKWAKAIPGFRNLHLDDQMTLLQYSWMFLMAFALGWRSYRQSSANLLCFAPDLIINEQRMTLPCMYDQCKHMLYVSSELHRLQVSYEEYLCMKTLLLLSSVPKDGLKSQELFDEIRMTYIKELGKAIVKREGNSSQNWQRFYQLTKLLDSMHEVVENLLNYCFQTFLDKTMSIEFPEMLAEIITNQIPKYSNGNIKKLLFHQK
Summary of the method: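 MMTV-bla HeLa beta-lactamase reporter cells in 1% charcoal/dextran FBS medium, compounds up to 92 uM for 18 h at 37 C, CCF4 readout; normalized to 0.1 uM dexamethasone (100%), EC50 and efficacy from Hill fits.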

[4] = molecular target: Glucocorticoid receptor (Homo sapiens) (UniProt P04150); assay: qHTS assay for small molecule antagonists of glucocorticoid receptor signaling (AID 588533; active = well fitted inhibition curve with a large enough effect in the signal ratio, with a control signal flat, not every such curve was filed as active; the % refers to the signal ratio;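 also: cells stimulated with 2 nM dexamethasone as agonist; % is scaled to controls: 0 for no effect and ±100 for the full control effect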)
Summary of the method: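 Antagonist-mode qHTS: compound titrations added to GRE-bla HeLa cells, then dexamethasone 2 nM final; 18 h, 37 C. CCF4 FRET fluorescence normalized to dexamethasone and DMSO; IC50 from Hill fit.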

[5] = molecular target: Vitamin D3 receptor (Homo sapiens) (UniProt P11473); assay: qHTS assay for small molecule agonists of vitamin D receptor signaling (AID 588543);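 also: 0% = DMSO basal and 100% = reference agonist control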
Vitamin D3 receptor (Homo sapiens), sequence (P11473 whole entry, looked up): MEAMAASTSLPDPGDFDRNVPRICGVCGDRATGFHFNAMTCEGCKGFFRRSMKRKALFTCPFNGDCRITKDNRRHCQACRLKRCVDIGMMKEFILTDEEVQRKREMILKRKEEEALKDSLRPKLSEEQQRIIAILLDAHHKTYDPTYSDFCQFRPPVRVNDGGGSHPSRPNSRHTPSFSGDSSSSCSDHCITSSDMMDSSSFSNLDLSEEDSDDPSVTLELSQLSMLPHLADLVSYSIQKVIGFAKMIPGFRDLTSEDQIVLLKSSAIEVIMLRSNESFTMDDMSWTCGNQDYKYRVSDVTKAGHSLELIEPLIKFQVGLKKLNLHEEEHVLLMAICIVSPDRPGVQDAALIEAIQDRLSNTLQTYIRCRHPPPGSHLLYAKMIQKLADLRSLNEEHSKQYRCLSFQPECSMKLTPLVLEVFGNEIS
Summary of the method: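 β-lactamase reporter, VDR-UAS-bla HEK293T, agonist mode. Cells plated 5 h at 37 °C, compound titration 16 h at 37 °C, CCF4 dye 2 h RT, ratio 460/530 nm. Hill fit → EC50, efficacy vs 50 nM 1α,25-(OH)2D3.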

[6] = molecular target: Thyroid hormone receptor beta (Homo sapiens) (UniProt P10828); assay: qHTS assay for small molecule agonists of thyroid hormone receptor beta signaling (AID 588545);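 also: 0% = DMSO only and 100% = 10 nM T3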
Thyroid hormone receptor beta (Homo sapiens), sequence (P10828 whole entry, looked up): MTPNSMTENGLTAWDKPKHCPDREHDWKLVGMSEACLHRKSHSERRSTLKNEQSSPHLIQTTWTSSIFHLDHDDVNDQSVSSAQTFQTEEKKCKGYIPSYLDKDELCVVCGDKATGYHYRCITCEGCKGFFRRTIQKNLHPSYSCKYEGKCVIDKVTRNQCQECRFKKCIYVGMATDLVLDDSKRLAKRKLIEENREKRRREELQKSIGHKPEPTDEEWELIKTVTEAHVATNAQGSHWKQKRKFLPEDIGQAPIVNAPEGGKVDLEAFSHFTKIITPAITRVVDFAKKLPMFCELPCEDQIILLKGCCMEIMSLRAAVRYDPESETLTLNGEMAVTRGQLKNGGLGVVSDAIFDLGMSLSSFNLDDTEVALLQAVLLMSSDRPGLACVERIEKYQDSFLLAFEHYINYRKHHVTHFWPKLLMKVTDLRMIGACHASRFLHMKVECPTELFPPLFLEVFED
Summary of the method: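 TR-UAS-bla GripTite HEK 293 cells (2500/well, medium with 2% charcoal/dextran FBS) were treated in agonist mode for 18 h at 37 C, titrated. Beta-lactamase was read by CCF4 ratio after 2 h; normalized to 10 nM T3 (100%) and DMSO, Hill-fitted for EC50 and efficacy.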

[7] = qHTS assay for small molecule antagonists of retinoid X receptor alpha signaling (AID 588546; active = well fitted inhibition curve with a large enough effect in the signal ratio, with a control signal flat, not every such curve was filed as active; the % refers to the signal ratio;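 also: cells stimulated with 9-cis-retinoic acid as agonist; % is scaled to controls: 0 for no effect and ±100 for the full control effect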); conditions: HEK293T RXRa-UAS-bla, beta-lactamase ratio, antagonist mode; measured here: W530 green channel, cytotoxicity proxy
Summary of the method: (§1)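 Beta-lactamase reporter inhibition, read as CCF4 fluorescence ratio (ex 405, em 460/530 nm) after 2 h at RT. HEK293T UAS-bla cells, 2500/well, were stimulated with 9-cis-RA at 500 or 100 nM final alongside test compound for 18 h at 37 C.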

[8] = molecular target: Retinoic acid receptor RXR-alpha (Homo sapiens) (UniProt P19793); assay: as above; conditions: HEK293T RXRa-UAS-bla, beta-lactamase ratio, antagonist mode
Retinoic acid receptor RXR-alpha (Homo sapiens), sequence (P19793 whole entry, looked up): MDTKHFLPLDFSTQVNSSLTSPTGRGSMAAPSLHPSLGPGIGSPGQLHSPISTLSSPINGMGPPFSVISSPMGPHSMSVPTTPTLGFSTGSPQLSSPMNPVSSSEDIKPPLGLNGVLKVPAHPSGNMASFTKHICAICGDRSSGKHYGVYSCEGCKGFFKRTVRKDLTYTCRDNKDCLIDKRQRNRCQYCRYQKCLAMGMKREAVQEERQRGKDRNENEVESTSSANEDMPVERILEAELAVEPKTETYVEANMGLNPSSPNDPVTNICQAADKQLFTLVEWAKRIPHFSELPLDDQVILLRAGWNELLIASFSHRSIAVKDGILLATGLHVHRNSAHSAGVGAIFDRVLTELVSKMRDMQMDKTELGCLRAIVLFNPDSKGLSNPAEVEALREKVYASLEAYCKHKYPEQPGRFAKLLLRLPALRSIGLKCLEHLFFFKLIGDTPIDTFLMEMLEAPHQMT
Summary of the method: as §1

[9] = molecular target: Thyroid hormone receptor beta (Homo sapiens) (UniProt P10828); assay: qHTS assay for small molecule antagonists of thyroid hormone receptor beta signaling (AID 588547; active = well fitted inhibition curve with a large enough effect in the signal ratio, with a control signal flat, not every such curve was filed as active; the % refers to the signal ratio;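 also: cells stimulated with 0.4 nM T3 agonist during compound exposure; series mostly up to about 77 µM; % is scaled to controls: 0 for no effect and ±100 for the full control effect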); conditions: TR-UAS-bla HEK293, beta-lactamase ratio, antagonist mode, 18 h
Summary of the method: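 TR-UAS-bla GripTite HEK293 cells in 2% charcoal/dextran FBS medium; compounds 0.59 nM to 92 uM with T3 at 0.4nM final, 18 h at 37 C. Beta-lactamase read by CCF4 fluorescence (460/530 nm); Hill fits gave IC50 and efficacy.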

[10] = qHTS assay for small molecule agonists of the antioxidant response element (ARE) signaling pathway (AID 651741; active = well fitted activation curve with a large enough effect in the signal ratio; the % refers to the signal ratio; also: potency is read from the fitted curve at half-maximal effect)
Summary of the method: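 Stably integrated ARE-beta-lactamase reporter HepG2 cells; 16 h compound incubation, 37 C; LiveBLAzer FRET substrate 2 h at room temperature; fluorescence intensity.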

[11] = qHTS assay for small molecule activators of the p53 signaling pathway (AID 651743; active = well fitted activation curve with a large enough effect in the signal ratio, not every such curve was filed as active; the % refers to the signal ratio; also: series mostly up to about 92 µM; % of control where 0% means no effect); conditions: HCT-116 p53RE-bla, beta-lactamase FRET ratio, 16 h; activation: stronger effect = higher value
Summary of the method: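 Following 16 hours of compound exposure at 37 C, HCT-116 cells bearing the p53RE-bla reporter were loaded with LiveBLAzer B/G FRET substrate for 2 hours at room temperature and fluorescence intensity was recorded.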

[12] = qHTS assay for environmental chemicals that activate the Aryl hydrocarbon Receptor (AhR) signaling pathway (AID 651777; active = well fitted curve in the direction sought with a large enough effect; an effect the other way counts as inactive or inconclusive; also: nearly all actives have a fitted effect of over 15% in size; also: potency is read from the fitted curve at half-maximal effect; as to activation: % of control where 0% means no effect); conditions: 1A2-DRE human hepatoma cells, luciferase, 24 h; activation: stronger effect = higher value
Summary of the method: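 Stable CYP1A2 promoter/DRE-luciferase human hepatoma line treated 24 hr; One-Glo luminescence, 30 min RT.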

[13] = molecular target: Peroxisome proliferator-activated receptor alpha (Homo sapiens) (UniProt Q07869); assay: qHTS assay for small molecule agonists of the peroxisome proliferator-activated receptor alpha (PPARalpha) signaling pathway (AID 651778; active = well fitted curve in the direction sought with a large enough effect; an effect the other way counts as inactive or inconclusive; also: % of control where 0% means no effect); conditions: PathHunter PPARalpha complementation, chemiluminescence, 6 h; max response: stronger effect = higher value
Peroxisome proliferator-activated receptor alpha (Homo sapiens), sequence (Q07869 whole entry, looked up, the tested form may be a part): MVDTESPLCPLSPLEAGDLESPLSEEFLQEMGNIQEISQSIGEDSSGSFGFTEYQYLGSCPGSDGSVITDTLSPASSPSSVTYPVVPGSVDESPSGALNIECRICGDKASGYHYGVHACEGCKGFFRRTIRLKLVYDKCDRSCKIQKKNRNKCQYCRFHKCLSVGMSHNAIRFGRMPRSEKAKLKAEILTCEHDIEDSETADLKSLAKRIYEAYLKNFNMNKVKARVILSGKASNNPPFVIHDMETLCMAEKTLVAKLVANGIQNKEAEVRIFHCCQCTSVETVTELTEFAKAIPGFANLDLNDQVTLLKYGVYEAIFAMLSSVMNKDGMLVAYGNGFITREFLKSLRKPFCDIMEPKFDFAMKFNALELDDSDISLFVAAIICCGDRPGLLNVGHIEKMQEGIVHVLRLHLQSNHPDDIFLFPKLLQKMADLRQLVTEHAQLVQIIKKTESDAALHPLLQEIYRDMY
Summary of the method: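 Enzyme-fragment complementation assay in which ligand-bound PPARalpha translocates and forms an active enzyme that generates chemiluminescence. Cells were plated overnight, exposed to compound for 6 hr at 37 C, and then given detection reagent for 60 min at room temperature.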

[14] = qHTS assay for small molecule agonists of the antioxidant response element (ARE) signaling pathway measured by Nrf2-dependant transcriptional activity - cell viability counter screen (AID 720653; active = well fitted curve in the direction sought with a large enough effect in the repeat runs; an effect the other way counts as inactive or inconclusive; also: % is scaled to controls: 0 for no effect and ±100 for the full control effect); conditions: ARE-bla HepG2 viability, CellTiter-Glo ATP luminescence, 16 h; max response: stronger effect = lower value
Summary of the method: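 ARE-bla HepG2 cells treated with compounds for 16 h at 37C; this counter screen measures viability as intracellular ATP by CellTiter-Glo luminescence after 30 min at room temperature.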

[15] = qHTS assay for cell viability of HEK293 cells (AID 743288; active = well fitted curve in the direction sought with a large enough effect; an effect the other way counts as inactive or inconclusive; also: % is scaled to controls: 0 for no effect and ±100 for the full control effect; nearly all actives have a fitted effect of over 50% in size); conditions: ATP luminescence (CellTiter-Glo), 18 h; max response: stronger effect = lower value
Summary of the method: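 ATP luminescence (CellTiter-Glo) reports metabolically competent cell number after parental HEK293 cells, 2,000/well, were treated with DMSO-dissolved compounds for 18 h at 37 C; reagent incubation 30 min, room temperature.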

[16] = qHTS assay for cell viability of the p53RE-bla HCT-116 cell line (AID 743292; active = well fitted curve in the direction sought with a large enough effect; an effect the other way counts as inactive or inconclusive; also: % is scaled to controls: 0 for no effect and ±100 for the full control effect; nearly all actives have a fitted effect of over 55% in size)
Summary of the method: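 Readout: CellTiter-Glo luminescence after 30 min RT. Treatment: compounds in DMSO, 16 h, 37 C. Cells: CellSensor p53RE-bla HCT-116, 4,000/well, preincubated 5 h.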

[17] = molecular target: Androgen receptor (Homo sapiens) (UniProt P10275); assay: qHTS assay for small molecule agonists of androgen receptor signaling (AID 588515; active = well fitted curve in the direction sought with a large enough effect in the signal ratio, with a control signal flat; the % refers to the signal ratio; also: % is scaled to controls: 0 for no effect and ±100 for the full control effect); conditions: AR-UAS-bla HEK293, beta-lactamase ratio, agonist 16 h; stronger effect = higher value
Summary of the method: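 Stimulation of an AR-responsive β-lactamase reporter in GripTite HEK293 cells was measured after 16 h compound exposure at 37 °C, via CCF4 fluorescence after 2 h RT. EC50 from Hill fits, normalized to R1881 at 30 nM.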

[18] = molecular target: Peroxisome proliferator-activated receptor delta (Homo sapiens) (UniProt Q03181); assay: qHTS assay for small molecule agonists of peroxisome proliferator-activated receptor delta signaling (AID 588534);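 also: 0% = DMSO basal wells and 100% = positive control agonist at 10 µM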
Peroxisome proliferator-activated receptor delta (Homo sapiens), sequence (Q03181 whole entry, looked up): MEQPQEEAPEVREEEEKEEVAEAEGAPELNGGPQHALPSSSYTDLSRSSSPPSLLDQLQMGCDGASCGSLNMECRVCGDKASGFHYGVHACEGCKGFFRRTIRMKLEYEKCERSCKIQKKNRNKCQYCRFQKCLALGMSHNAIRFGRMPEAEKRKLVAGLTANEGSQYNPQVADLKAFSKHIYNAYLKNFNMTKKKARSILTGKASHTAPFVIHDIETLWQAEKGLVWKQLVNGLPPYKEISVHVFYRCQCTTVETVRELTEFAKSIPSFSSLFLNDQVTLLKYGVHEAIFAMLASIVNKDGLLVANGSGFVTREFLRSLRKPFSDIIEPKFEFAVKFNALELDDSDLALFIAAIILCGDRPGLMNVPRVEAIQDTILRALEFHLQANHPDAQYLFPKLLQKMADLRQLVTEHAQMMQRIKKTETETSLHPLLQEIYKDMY
Summary of the method: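 Agonist-mode beta-lactamase reporter readout (CCF4 dye, 2 h at RT) after 18 h at 37 °C exposure to a titration; Hill-equation fitting gave EC50 and maximal response.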

[19] = qHTS assay for small molecule antagonists of peroxisome proliferator-activated receptor delta signaling (AID 588535; active = well fitted inhibition curve with a large enough effect in the signal ratio, with a control signal flat, not every such curve was filed as active; the % refers to the signal ratio;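 as to max response: cells co-treated with a PPAR-delta agonist as stimulator during compound exposure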); conditions: HEK293T PPARd-UAS-bla, beta-lactamase FRET ratio, 18 h; 460 nm channel
Summary of the method: (§2)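 Fluorescence from CCF4-loaded GeneBLAzer PPAR-delta-UAS-bla HEK293T cells (2 hrs RT loading) quantified reporter inhibition after an 18 hr, 37 C compound exposure across a titration.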

[20] = molecular target: Peroxisome proliferator-activated receptor delta (Homo sapiens) (UniProt Q03181); assay: as above
Summary of the method: as §2

[21] = molecular target: Peroxisome proliferator-activated receptor gamma (Homo sapiens) (UniProt P37231); assay: qHTS assay for small molecule agonists of peroxisome proliferator-activated receptor gamma signaling (AID 588536; active = well fitted curve in the direction sought with a large enough effect in the signal ratio, with a control signal flat, not every such curve was filed as active; the % refers to the signal ratio;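 also: 0% = DMSO basal wells and 100% = rosiglitazone at 2 µM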)
Peroxisome proliferator-activated receptor gamma (Homo sapiens), sequence (P37231 whole entry, looked up): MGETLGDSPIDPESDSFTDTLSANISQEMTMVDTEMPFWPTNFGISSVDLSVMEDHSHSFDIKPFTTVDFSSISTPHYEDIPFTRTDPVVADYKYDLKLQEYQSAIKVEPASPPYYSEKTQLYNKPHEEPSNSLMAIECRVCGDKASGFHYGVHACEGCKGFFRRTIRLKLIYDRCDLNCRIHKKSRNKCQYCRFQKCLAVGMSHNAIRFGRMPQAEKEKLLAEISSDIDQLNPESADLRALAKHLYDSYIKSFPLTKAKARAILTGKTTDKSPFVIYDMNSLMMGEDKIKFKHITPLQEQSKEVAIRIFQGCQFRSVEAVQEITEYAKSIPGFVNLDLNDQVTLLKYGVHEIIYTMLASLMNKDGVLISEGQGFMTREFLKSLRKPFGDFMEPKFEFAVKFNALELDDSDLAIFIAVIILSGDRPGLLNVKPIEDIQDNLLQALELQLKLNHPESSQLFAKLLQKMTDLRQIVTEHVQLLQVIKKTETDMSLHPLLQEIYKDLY
Summary of the method: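 Cells were plated and held 6–6.5 h at 37 C, then compounds were added as a titration series. After a further 16 h, CCF4 dye was loaded for 2 h at room temperature and emission at 460/530 nm recorded.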

[22] = molecular target: Peroxisome proliferator-activated receptor gamma (Homo sapiens) (UniProt P37231); assay: qHTS assay for small molecule antagonists of peroxisome proliferator-activated receptor gamma signaling (AID 588537; active = well fitted inhibition curve with a large enough effect in the signal ratio, with a control signal flat, not every such curve was filed as active; the % refers to the signal ratio;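 also: reporter cells co-stimulated with 50 nM rosiglitazone agonist during compound treatment; % of control where 0% means no effect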)
Summary of the method: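 Fluorescence at 460 and 530 nm (405 nm excitation) reported beta-lactamase cleavage of CCF4 after 2 h room-temperature loading. HEK293 reporter cells in 1% charcoal/dextran-treated FBS had received compound and rosiglitazone for 16 h.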

[23] = qHTS assay for small molecule agonists of retinoid X receptor alpha signaling (AID 588544); conditions: HEK293T RXRa-UAS-bla, beta-lactamase reporter, 18 h; 530 nm emission;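 as to activation: 0% = DMSO basal wells and 100% = reference agonist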
[24] = molecular target: Retinoic acid receptor RXR-alpha (Homo sapiens) (UniProt P19793); assay: as above
[25] = qHTS assay for small molecule activators of the nuclear factor-kappa B (NF-kB) signaling pathway (AID 651749; active = well fitted activation curve with a large enough effect in the signal ratio; the % refers to the signal ratio; also: series mostly up to about 77 µM; % of control where 0% means no effect); conditions: NF-kB-bla ME-180 cells, beta-lactamase FRET ratio, 16 h; activation: stronger effect = higher value
Summary of the method: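 In this qHTS format, compounds acting as activators increase NF-kB-driven beta-lactamase in ME-180 cells, measured as disrupted FRET after 16 hr exposure at 37C and 5% CO2.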

[26] = qHTS assay for small molecule agonists of the antioxidant response element (ARE) signaling pathway measured by Nrf2-dependant transcriptional activity (AID 720636; active = well fitted curve in the direction sought with a large enough effect in the repeat runs; an effect the other way counts as inactive or inconclusive;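 also: HepG2 cells with an ARE-driven luciferase reporter; % of control where 0% means no effect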)
Summary of the method: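 Reporter gene assay, HepG2 ARE-luc: 16 hr compound, 37 C, 5% CO2; read-out luciferase luminescence.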

[27] = molecular target: Nuclear receptor subfamily 1 group I member 2 (Rattus norvegicus) (UniProt Q9R1A7); assay: qHTS assay for small molecule activators of the rat pregnane X receptor (rPXR) signaling pathway (AID 651751; call rule not given here; also: 0% is about no effect); conditions: rPXR reporter cells, luciferase (One-Glo), 24 h
Nuclear receptor subfamily 1 group I member 2 (Rattus norvegicus), sequence (Q9R1A7 whole entry, looked up): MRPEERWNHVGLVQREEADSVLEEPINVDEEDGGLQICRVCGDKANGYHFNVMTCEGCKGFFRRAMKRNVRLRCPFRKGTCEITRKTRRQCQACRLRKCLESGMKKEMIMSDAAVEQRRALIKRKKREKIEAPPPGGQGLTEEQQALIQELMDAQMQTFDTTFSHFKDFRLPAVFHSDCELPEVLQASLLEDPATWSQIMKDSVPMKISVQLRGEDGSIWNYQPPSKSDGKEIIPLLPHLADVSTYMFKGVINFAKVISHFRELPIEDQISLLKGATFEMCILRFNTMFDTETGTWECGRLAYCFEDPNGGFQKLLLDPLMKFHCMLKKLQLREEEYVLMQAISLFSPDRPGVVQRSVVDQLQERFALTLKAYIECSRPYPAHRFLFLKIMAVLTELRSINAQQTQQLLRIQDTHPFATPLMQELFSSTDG

[28] = qHTS assay for small molecule activators of the human pregnane X receptor (PXR) signaling pathway (AID 720659; call rule not given here; also: 0% is about no effect)

Bile acid receptor (Homo sapiens), sequence (Q96RI1 whole entry, looked up): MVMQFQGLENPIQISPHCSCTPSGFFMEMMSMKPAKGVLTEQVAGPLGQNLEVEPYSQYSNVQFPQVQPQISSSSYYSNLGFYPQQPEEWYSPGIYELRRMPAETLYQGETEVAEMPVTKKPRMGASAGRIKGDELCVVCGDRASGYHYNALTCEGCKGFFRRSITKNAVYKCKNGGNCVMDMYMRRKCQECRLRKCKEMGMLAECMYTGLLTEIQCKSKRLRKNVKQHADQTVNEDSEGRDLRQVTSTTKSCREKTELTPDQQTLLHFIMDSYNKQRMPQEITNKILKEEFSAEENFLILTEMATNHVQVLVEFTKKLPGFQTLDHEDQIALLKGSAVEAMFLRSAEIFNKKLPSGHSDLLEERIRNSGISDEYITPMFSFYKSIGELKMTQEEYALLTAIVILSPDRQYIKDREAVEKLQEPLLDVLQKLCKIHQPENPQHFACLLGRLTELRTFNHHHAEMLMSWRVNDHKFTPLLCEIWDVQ

O=[N+]([O-])c1ccc(Nc2ccccc2)cc1
inactive: Potency [1] | activation [2] 0.7% | activation [3] -0.43% | Potency [4] | outcome [5] | Potency [6] | max response [8] -16.2% | activity change % (negative = inhibition) [9] -15.7% | activation [11] -0.549% | activation [12] 5.27% | max response [13] -1.55% | max response [14] -13.2% | max response [15] 1.82% | Potency [16]
active: Potency [10] 48.6 µM
-4.45%: max response [7]

O=C1C=CC(=O)c2ccccc21
-18.7%: max response [19]
-1.96%: max response [7]
inactive: activation [17] 0.338% | Potency [1] | activation [3] 0.432% | Potency [4] | outcome [18] | Potency [20] | Potency [21] | Potency [22] | outcome [5] | Potency [24] | Potency [6] | max response [8] -12.9% | activation [11] -3.99% | activation [25] -1.33% | max response [13] -1.22% | Potency [26] | max response [14] -8.11% | max response [15] -3.96% | Potency [16] | max response [27] 2.78% | outcome [28]
12.1%: max response [23]
active: Potency [10] 54.5 µM | Potency [12] 15.8 µM
